PubChem BioAssay (NCATS)
Where “and” joins values, the source holds several entries; their conditions need not be identical. Equal values may be shown once. Calls of active or inactive are those of the source. Unless noted, calls follow the shape of the dose curve; as a rule, active = well fitted curve in the direction sought with a large enough effect; inconclusive = small, poorly fitted or top-dose-only effect, or another doubt; inactive = no such curve, though single readings can be large; an effect the other way counts as inactive or inconclusive.

What was measured:
[1] = target: Cytochrome P450 1A2 (Homo sapiens) (UniProt P05177); test: p450-cyp1a2 (AID 410; calls by dose curve; also: potency is read from the fitted curve at half-maximal effect)
Chain of Cytochrome P450 1A2 (Homo sapiens) (P05177 whole entry, looked up): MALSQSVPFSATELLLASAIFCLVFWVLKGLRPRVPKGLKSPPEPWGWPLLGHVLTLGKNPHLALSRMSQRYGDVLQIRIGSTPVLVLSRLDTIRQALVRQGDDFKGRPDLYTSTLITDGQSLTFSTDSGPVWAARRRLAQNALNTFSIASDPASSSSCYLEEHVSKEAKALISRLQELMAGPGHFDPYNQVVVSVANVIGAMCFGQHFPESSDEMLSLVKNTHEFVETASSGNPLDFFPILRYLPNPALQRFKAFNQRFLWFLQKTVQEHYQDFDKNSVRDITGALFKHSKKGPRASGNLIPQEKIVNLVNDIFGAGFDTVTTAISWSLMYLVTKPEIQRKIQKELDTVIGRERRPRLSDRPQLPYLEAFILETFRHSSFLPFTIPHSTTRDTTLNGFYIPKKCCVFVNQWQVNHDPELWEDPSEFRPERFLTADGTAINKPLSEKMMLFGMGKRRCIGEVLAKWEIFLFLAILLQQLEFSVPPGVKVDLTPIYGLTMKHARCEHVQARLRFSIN
Method in brief: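 Inhibition was calculated relative to 57 uM furafylline (full inhibition). The reaction used human CYP1A2 at 20nM with Luciferin-ME at its Km, 100uM, driven by an NADPH-regenerating system for 60 min at room temperature.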

[2] = target: Cytochrome P450 3A4 (Homo sapiens) (UniProt P08684); test: qHTS Assay for Activators of Cytochrome P450 3A4 (AID 885); also: nearly all actives have a fitted effect of over 65% in size
Chain of Cytochrome P450 3A4 (Homo sapiens) (P08684 whole entry, looked up): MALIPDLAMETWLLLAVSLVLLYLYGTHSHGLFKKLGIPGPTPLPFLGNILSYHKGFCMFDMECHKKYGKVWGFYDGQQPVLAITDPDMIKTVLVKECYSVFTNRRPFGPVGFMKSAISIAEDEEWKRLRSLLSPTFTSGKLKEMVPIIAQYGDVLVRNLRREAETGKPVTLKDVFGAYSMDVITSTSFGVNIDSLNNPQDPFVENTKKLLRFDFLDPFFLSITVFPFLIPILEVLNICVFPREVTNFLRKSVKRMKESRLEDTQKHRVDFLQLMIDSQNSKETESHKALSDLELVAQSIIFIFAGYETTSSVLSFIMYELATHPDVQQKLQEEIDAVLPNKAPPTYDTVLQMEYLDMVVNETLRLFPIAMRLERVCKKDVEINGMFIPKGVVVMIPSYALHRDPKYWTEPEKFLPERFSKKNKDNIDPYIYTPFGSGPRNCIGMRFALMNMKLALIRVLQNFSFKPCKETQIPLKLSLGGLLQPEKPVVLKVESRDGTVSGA
Method in brief: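 Steps: enzyme/substrate mix dispensed; compound added, 10 min RT; NADPH regeneration solution added, 60 min RT; luciferin detection buffer stops reaction; 20 min later luminescence measured.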

[3] = Cell Viability - LYMP2-004 (AID 966); also: nearly all actives have a fitted effect of over 65% in size; also: potency is read from the fitted curve at half-maximal effect
Method in brief: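 Acute toxicity is scored as a concentration-dependent drop in intracellular ATP, quantified by luciferase luminescence, in human lymphoblastoid cells exposed to compound for 24 hr. AC50 derives from Hill-equation modelling.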

[4] = Cell Viability - LYMP2-013 (AID 970); also: nearly all actives have a fitted effect of over 55% in size; also: potency is read from the fitted curve at half-maximal effect
Method in brief: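 Acute toxicity was measured in human lymphoblastoid cells (2500/well) exposed to compound titrations for 24 hr, with ATP luminescence (CellTiter-Glo) as read-out and AC50 fitted by Hill equation.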

[5] = Cell Viability - LYMP2-002 (AID 977); also: potency is read from the fitted curve at half-maximal effect
Method in brief: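 Luminescent ATP readout (CellTiter-Glo, 30 min room temperature) after 24 h compound exposure at 37 C of a human lymphoblastoid line, 2500 cells/well. AC50 values derived by standard Hill fitting of qHTS concentration-response data.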

[6] = Cell Viability - LYMP2-006 (AID 978); also: nearly all actives have a fitted effect of over 60% in size; also: potency is read from the fitted curve at half-maximal effect
Method in brief: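 In this cytotoxicity screen, the human lymphoblastoid line grew in complete medium with test compounds for 24 hr at 37 C. Cellular ATP served as the viability signal.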

[7] = Cell Viability - LYMP2-014 (AID 983); also: nearly all actives have a fitted effect of over 50% in size; also: potency is read from the fitted curve at half-maximal effect
Method in brief: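 Decrease in intracellular ATP after 24 hr treatment at 37 C, measured by luciferase luminescence, indicated cytotoxicity. Concentration-response data were fitted with the standard Hill equation to give AC50.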

[8] = Cell Viability - LYMP2-022 (AID 987); also: nearly all actives have a fitted effect of over 55% in size; also: potency is read from the fitted curve at half-maximal effect
Method in brief: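 Acute toxicity in a human lymphoblastoid line is scored as decreased intracellular ATP after 24 hr compound treatment at 37 C. ATP is measured by CellTiter-Glo luminescence; curves are fitted with the Hill equation to give AC50.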

[9] = Cell Viability - LYMP2-024 (AID 988);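 also: cells exposed to compound for 24 hr at 37 °C; nearly all actives have a fitted effect of over 60% in size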; also: potency is read from the fitted curve at half-maximal effect
Method in brief: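 Acute toxicity is measured as concentration-dependent loss of intracellular ATP in a human lymphoblastoid line treated 24 hours at 37 C. Luciferase luminescence quantifies ATP; AC50 values come from standard Hill-equation modelling.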

[10] = target: Estrogen receptor (Homo sapiens) (UniProt P03372); test: qHTS assay for small molecule antagonists of estrogen receptor alpha signaling (AID 588513; active = well fitted curve in the direction sought with a large enough effect in the signal ratio, with a control signal flat, not every such curve was filed as active; inconclusive = small, poorly fitted or top-dose-only effect, or effect the other way, or a change in a side signal; inactive = no such curve, though single readings can be large or run the other way; the % refers to the signal ratio; also: potency is read from the fitted curve at half-maximal effect)
Chain of Estrogen receptor (Homo sapiens) (P03372 whole entry, looked up): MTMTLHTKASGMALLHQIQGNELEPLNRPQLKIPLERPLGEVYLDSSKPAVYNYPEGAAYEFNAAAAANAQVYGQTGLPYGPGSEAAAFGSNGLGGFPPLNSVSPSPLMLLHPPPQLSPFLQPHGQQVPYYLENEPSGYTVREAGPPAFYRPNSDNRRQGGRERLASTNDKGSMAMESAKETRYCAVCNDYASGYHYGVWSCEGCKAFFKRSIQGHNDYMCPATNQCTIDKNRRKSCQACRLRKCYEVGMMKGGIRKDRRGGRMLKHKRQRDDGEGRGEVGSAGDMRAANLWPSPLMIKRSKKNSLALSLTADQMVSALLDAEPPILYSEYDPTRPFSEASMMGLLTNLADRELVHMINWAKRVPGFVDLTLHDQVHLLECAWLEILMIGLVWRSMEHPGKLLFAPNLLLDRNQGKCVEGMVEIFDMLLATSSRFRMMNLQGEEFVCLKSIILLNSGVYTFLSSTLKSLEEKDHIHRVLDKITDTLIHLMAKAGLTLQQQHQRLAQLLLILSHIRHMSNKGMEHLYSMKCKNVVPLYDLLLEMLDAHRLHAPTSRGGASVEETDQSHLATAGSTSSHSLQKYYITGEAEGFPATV
Method in brief: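 Antagonist-mode qHTS in ER-alpha-UAS-bla HEK 293 cells: compound titration, 0.5nM estradiol for 18 h, CCF4 fluorescence, Hill-derived IC50.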

[11] = target: Peroxisome proliferator-activated receptor delta (Homo sapiens) (UniProt Q03181); test: qHTS assay for small molecule agonists of peroxisome proliferator-activated receptor delta signaling (AID 588534; calls by dose curve;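 also: 0% = DMSO basal wells and 100% = positive control agonist at 10 µM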)
Chain of Peroxisome proliferator-activated receptor delta (Homo sapiens) (Q03181 whole entry, looked up): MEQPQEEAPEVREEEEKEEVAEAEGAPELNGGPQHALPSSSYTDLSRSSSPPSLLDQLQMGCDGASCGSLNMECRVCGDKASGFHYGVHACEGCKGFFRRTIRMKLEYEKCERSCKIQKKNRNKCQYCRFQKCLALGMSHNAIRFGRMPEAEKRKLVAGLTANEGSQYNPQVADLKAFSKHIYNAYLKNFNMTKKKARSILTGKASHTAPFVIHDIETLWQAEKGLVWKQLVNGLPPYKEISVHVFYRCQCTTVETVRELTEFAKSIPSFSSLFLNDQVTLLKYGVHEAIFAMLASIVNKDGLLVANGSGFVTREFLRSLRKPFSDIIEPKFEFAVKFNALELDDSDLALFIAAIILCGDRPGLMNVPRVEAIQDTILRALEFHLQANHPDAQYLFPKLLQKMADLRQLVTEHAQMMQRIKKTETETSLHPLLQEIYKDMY
Method in brief: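 Reporter cells were plated and held 5 hrs at 37 C before compounds were added. After 18 hrs at 37 C, CCF4 dye was loaded for 2 hrs at RT and fluorescence measured.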

[12] = target: Voltage-gated inwardly rectifying potassium channel KCNH2 (Homo sapiens) (UniProt Q12809); test: qHTS Assay for Small Molecule Inhibitors of the Human hERG Channel Activity (AID 588834);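 also: lower thallium flux fluorescence means stronger hERG block; nearly all actives have a fitted effect of over 50% in size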; also: potency is read from the fitted curve at half-maximal effect
Chain of Voltage-gated inwardly rectifying potassium channel KCNH2 (Homo sapiens) (Q12809 whole entry, looked up): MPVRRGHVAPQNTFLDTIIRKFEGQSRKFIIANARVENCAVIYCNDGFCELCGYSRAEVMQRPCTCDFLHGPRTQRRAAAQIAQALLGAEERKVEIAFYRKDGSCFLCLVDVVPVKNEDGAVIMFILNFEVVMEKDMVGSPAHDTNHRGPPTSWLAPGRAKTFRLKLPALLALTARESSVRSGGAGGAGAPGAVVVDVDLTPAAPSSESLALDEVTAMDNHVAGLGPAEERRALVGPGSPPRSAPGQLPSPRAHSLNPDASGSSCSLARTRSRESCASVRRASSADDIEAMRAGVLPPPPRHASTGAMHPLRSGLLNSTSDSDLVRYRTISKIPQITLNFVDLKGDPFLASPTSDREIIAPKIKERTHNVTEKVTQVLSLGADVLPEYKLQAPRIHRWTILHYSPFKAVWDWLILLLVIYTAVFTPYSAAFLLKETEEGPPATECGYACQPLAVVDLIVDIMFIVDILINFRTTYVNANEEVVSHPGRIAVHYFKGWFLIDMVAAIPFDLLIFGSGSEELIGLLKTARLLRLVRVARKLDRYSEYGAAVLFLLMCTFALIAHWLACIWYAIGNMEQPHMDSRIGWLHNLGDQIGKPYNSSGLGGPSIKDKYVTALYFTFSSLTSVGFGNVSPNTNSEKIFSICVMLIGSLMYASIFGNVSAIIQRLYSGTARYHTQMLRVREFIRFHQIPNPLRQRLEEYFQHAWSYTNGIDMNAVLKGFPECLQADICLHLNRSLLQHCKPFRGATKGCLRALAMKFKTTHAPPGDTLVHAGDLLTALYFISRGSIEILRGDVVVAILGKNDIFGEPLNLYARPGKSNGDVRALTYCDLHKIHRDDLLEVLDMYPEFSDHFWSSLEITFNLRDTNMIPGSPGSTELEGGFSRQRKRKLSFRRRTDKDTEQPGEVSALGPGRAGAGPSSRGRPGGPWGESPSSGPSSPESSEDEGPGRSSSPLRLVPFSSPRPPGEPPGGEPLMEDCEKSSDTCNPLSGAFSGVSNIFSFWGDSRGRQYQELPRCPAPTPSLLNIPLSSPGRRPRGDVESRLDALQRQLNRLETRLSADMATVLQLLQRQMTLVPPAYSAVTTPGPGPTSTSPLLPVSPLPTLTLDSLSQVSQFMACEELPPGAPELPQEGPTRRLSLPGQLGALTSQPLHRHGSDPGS
Method in brief: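 Blockade is seen as reduced FluxOR thallium-flux fluorescence in U2OS cells expressing hERG from a BacMam construct, in Opti-MEM with 2% FCS. Concentration-response data fitted to the Hill equation for AC50.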

[13] = qHTS assay for small molecule agonists of the antioxidant response element (ARE) signaling pathway (AID 651741; active = well fitted activation curve with a large enough effect in the signal ratio; inconclusive = small, poorly fitted or top-dose-only effect, or effect the other way, or a change in a side signal; the % refers to the signal ratio; also: potency is read from the fitted curve at half-maximal effect; as to activation: % of control where 0% means no effect)
Method in brief: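 ARE-bla HepG2 cells (beta-lactamase reporter under ARE control) were plated at 2,000 cells/well, preincubated 5 h at 37 C/5% CO2, then treated with DMSO-dissolved compounds for 16 h at 37 C; LiveBLAzer B/G FRET substrate added, fluorescence read after 2 h at room temperature.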

[14] = qHTS assay for small molecule antagonists of the retinoid-related orphan receptor gamma (ROR-gamma) signaling pathway - cell viability counter screen (AID 720652; active = well fitted curve in the direction sought with a large enough effect in the repeat runs; inconclusive = weak or mixed curves; inactive = no such curve, though single readings can be large; an effect the other way counts as inactive or inconclusive;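 also: compound exposure lasted 16 hr before ATP read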; also: potency is read from the fitted curve at half-maximal effect)
Method in brief: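 Cytotoxicity is quantified via intracellular ATP (CellTiter-Glo luminescence) in doxycycline-induced CHO ROR response element-luciferase reporter cells treated with compound for 16 hr at 37 C, 5% CO2.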

[15] = Cellular Toxicity (caspase-3) H-4-II-E (AID 663); settings: H-4-II-E rat hepatoma, scaled: DMSO 0%, 100 µM tamoxifen 100%; at 92.2 µM (top of the series);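 also: cells exposed to compound for 16 hr before readout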
Method in brief: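 Luminescence from caspase-cleaved aminoluciferin substrate, read 20 min after reagent addition, reports caspase 3/7 activation in rat H-4-II-E cells after 16 hr compound exposure. Normalized to DMSO (basal) and 100 uM tamoxifen (100%); AC50 from Hill fits.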

[16] = MultiTox-Fluor Cytotoxicity Assay - LYMP1-001 - Dead Cells (AID 946);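 also: 0% = DMSO and 100% = tetraoctylammonium bromide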
Method in brief: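 Seed 2500 LYMP1-001 cells/well, incubate 5 hr at 37 C; add compound, 16 hr at 37 C; add MultiTox-Fluor reagent, 60 min RT; read dead-cell fluorescence Ex/Em=485/520. Normalize to DMSO and 15 uM tetraoctylammonium bromide.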

[17] = MultiTox-Fluor Cytotoxicity Assay - LYMP1-001 - Live Cells (AID 947);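 also: 0% = DMSO only and full inhibition = tetraoctylammonium bromide control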
[18] = MultiTox-Fluor Cytotoxicity Assay - LYMP1-002 - Dead Cells (AID 960); also: nearly all actives have a fitted effect of over 60% in size; also: potency is read from the fitted curve at half-maximal effect
Method in brief: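 Acute cytotoxicity in a human lymphoblastoid line is scored as rising dead-cell protease signal after 16 hr exposure at 37 C, measured fluorometrically (485/520).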

[19] = qHTS assay for small molecule activators of the p53 signaling pathway (AID 651743; active = well fitted activation curve with a large enough effect in the signal ratio, not every such curve was filed as active; inconclusive = small, poorly fitted or top-dose-only effect, or a change in a side signal; the % refers to the signal ratio; also: % of control where 0% means no effect); settings: HCT-116 p53RE-bla, beta-lactamase FRET ratio, 16 h; activation: active compounds read high
Method in brief: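 p53RE-bla HCT-116 cells with a stably integrated beta-lactamase reporter under p53 response elements were plated, rested 5 hours at 37 C/5% CO2, then exposed to compounds in DMSO for 16 hours at 37 C. LiveBLAzer B/G FRET substrate was read after 2 hours at room temperature.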

[20] = qHTS assay for small molecule disruptors of the mitochondrial membrane potential - 1 hr assay (AID 651754; calls by dose curve; also: nearly all actives have a fitted effect of over 35% in size; also: potency is read from the fitted curve at half-maximal effect)
Method in brief: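 Steps: seed HepG2 cells and let attach overnight; pin-transfer compound or vehicle; incubate 1 hr at 37C; add Mito-MPS dye for 30 min; read two-channel fluorescence for monomer and aggregate forms.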

C=C1C/C(=C\C)C(=O)O[C@@H]2CCN3CC=C(COC(=O)[C@]1(C)O)[C@H]23
inactive: Potency [1]

COc1cc2c(cc1O)-c1c(O)c(OC)cc3c1[C@H](C2)N(C)CC3
inactive: Potency [2]
active: Potency [1] 3.16 µM

COc1ccc2[nH]c3c(c2c1)CCN=C3C
inactive: Potency [2]

CC(C)CC(C)Nc1ccc(Nc2ccccc2)cc1 (stereo unspecified)
active: Potency [3] 25.1 µM | Potency [4] 50.1 µM | Potency [5] 39.8 µM | Potency [6] 39.8 µM | Potency [7] 39.8 µM | Potency [8] 31.6 µM | Potency [9] 25.1 µM | Potency [10] 25.1 µM [inconclusive] | Potency [12] 20 µM | Potency [13] 59.6 µM | Potency [14] 59.6 µM
inactive: Potency [2] | outcome [11]

O=C(O)C1C(C(=O)O)C2(Cl)C(Cl)=C(Cl)C1(Cl)C2(Cl)Cl (stereo unspecified)
inactive: caspase-3 activation [15] -0.161% | Potency [16] | Potency [17] | Potency [18] | Potency [3] | Potency [4] | Potency [5] | Potency [6] | Potency [7] | Potency [8] | Potency [9] | Potency [10] | outcome [11] | Potency [12] | Potency [13] | activation [19] -3.18% | Potency [20] | Potency [14]

COC(=O)C1(C)C=C2C(=C(C)C(=O)C2C)CN1 (stereo unspecified)
active: Potency [1] 31.6 µM

OC(c1ccc(Cl)cc1)(c1ccc(Cl)cc1)C(Cl)(Cl)Cl
inactive: Potency [16] | Potency [17] | Potency [3] | Potency [4] | Potency [5] | Potency [6] | Potency [7] | Potency [8] | Potency [9] | Potency [10] | outcome [11] | Potency [20]
active: Potency [12] 39.8 µM

CN(CCc1ccc(Cl)c(Cl)c1)[C@H]1CCCC[C@H]1N1CCCC1
inactive: Potency [2]
active: Potency [1] 31.6 µM

Cc1ccc(O)cc1C
inactive: activation [19] -0.374%

C[C@H]1CC[C@]2(NC1)O[C@@H]1C[C@@H]3[C@@H]4CC=C5C[C@H](O)CC[C@@]5(C)[C@H]4CC[C@@]3(C)[C@H]1[C@@H]2C
inactive: Potency [1]

Clc1ccc(C(c2ccc(Cl)cc2)C(Cl)Cl)cc1
inactive: Potency [3] | Potency [4] | Potency [5] | Potency [6] | Potency [7] | Potency [8] | Potency [9] | outcome [11] | activation [19] 6.6%
active: caspase-3 activation [15] 87.3% | Potency [18] 15.8 µM | Potency [10] 39.8 µM [inconclusive] | Potency [12] 22.4 µM | Potency [13] 66.8 µM and 61.1 µM | Potency [20] 59.6 µM

C#CCO
inactive: caspase-3 activation [15] 0.354% | Potency [16] | Potency [17] | Potency [18] | Potency [3] | Potency [4] | Potency [5] | Potency [6] | Potency [7] | Potency [8] | Potency [9] | Potency [10] | outcome [11] | Potency [12] | activation [19] 0.794% | Potency [14]

CCCc1cc2c(n1CCO)C(C)C1CN(C(=O)c3ccccc3)C(C)(C(=O)OC)C21 (stereo unspecified)
inactive: Potency [1] | Potency [2]
